Experimental data as given in PubChem BioAssay (Tox21).
Records with an inconclusive call do not appear. The source made the active and inactive calls. Unless noted, the call rests on the fitted dose curve.

Experiments:
[1] = Nuclear factor erythroid 2-related factor 2/antioxidant responsive element (Nrf2/ARE) small molecule agonists: qHTS cell viability counter screen in human keratinocytes (AID 1919968; active means well fitted curve in the direction sought with a large enough effect in the repeat runs; an effect the other way counts as inactive or inconclusive; further: nearly all actives have a fitted effect of over 55% in size; further: potency means the concentration at half of the fitted maximal effect)
How it was run: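 HaCaT ARE reporter line, 1,500 cells/well; 5 h settle, 37 C/5% CO2; cpd in DMSO pinned; 23 h exposure; CellTiter-Fluor, 1 h; fluorescence.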

[2] = Nuclear factor erythroid 2-related factor 2/antioxidant responsive element (Nrf2/ARE) small molecule agonists: luciferase reporter gene qHTS assay in human keratinocytes (AID 1919969); further: nearly all actives have a fitted effect of over 35% in size; further: potency means the concentration at half of the fitted maximal effect
[3] = biological target: Gonadotropin-releasing hormone receptor (Homo sapiens) (UniProt P30968); assay: Human gonadotropin-releasing hormone receptor (GnRHR) small molecule agonists, calcium flux assay in GnRHR-HEK293 cells (AID 1920063); further: nearly all actives have a fitted effect of over 35% in size
Gonadotropin-releasing hormone receptor (Homo sapiens), sequence (P30968 whole entry, looked up): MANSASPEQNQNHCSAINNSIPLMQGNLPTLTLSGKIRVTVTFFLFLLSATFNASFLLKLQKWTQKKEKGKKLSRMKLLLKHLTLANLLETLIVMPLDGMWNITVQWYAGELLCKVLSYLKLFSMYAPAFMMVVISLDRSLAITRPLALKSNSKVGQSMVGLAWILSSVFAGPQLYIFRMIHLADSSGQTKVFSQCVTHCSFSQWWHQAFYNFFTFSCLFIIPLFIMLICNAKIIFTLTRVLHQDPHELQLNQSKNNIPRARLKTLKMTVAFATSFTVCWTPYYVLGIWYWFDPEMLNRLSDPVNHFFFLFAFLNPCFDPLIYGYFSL
How it was run: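 GnRHR-HEK293, 1500 cells/well, 18 h 37 C/5% CO2; Ca dye 1 h 37 C; cpd pinned (DMSO), agonist mode; kinetic FL 480/540, 3 min, 1 s reads; 15 conc, n=3.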

[4] = biological target: KiSS-1 receptor (Homo sapiens) (UniProt Q969F8); assay: Human kisspeptin (KISS1R) small molecule agonists, calcium flux assay in KISS1R-HEK293 cells (AID 1920064; active means well fitted curve in the direction sought with a large enough effect in the repeat runs; an effect the other way counts as inactive or inconclusive)
KiSS-1 receptor (Homo sapiens), sequence (Q969F8 whole entry, looked up): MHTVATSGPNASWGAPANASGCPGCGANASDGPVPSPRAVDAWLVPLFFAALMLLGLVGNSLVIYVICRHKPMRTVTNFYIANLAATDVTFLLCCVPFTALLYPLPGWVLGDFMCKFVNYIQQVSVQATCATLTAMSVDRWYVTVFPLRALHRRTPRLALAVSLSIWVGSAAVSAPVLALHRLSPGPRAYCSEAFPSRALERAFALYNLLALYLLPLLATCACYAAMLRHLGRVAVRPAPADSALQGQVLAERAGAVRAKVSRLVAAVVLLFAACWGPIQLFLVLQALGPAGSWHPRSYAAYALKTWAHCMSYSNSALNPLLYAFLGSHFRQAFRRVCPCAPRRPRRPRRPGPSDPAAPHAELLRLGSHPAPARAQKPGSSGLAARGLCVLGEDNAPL
How it was run: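 Stable human KISS1R HEK293 line; 18 h plating, 37 C/5% CO2; calcium dye 1 h 37 C; compound pin transfer; kinetic fluorescence Ex/Em 480/540, 3 min.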

[5] = G protein-coupled receptor (GPCR) small molecule agonists, calcium flux assay: HEK293 wild type cell line counter screen (AID 1920065)
How it was run: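 Kinetic fluorescence at Ex/Em 480/540, recorded every second over 3 min, served as the read-out after compound addition. Each compound was tested at 15 concentrations in triplicate on cells pre-loaded with calcium dye for 1 h.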

[6] = p53 small molecule agonists, cell-based qHTS assay with human liver microsomes: qHTS cell viability counter screen (AID 1963579); further: nearly all actives have a fitted effect of over 45% in size
How it was run: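 HLM-supplemented (0.5 mg/mL final) and NADPH-supplemented (0.5 mg/mL final) p53RE-bla cultures, 4,000 cells per well, were dosed with compounds in DMSO for 16 h at 37 C; luminescent ATP detection (CellTiter-Glo, 30 min, room temperature) quantified surviving cells.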

[7] = p53 small molecule agonists, cell-based qHTS assay: qHTS cell viability counter screen (AID 1963581); further: nearly all actives have a fitted effect of over 45% in size
How it was run: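 HCT-116 p53RE-bla cells, 4,000/well, plated 5 h before compound pin transfer; 16 h at 37 C; bla substrate 2 h RT; then CellTiter-Glo, 30 min RT, luminescence.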

[8] = cAMP Responsive Elements (CRE) small molecule agonists, cell-based qHTS assay (AID 1963590)
How it was run: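 HEK 293T CRE-bla, 2,000 cells/well, 18 h preincubation 37 C/5% CO2; cpds (DMSO) pinned, 3 h; LiveBLAzer B/G FRET substrate, 2 h RT.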

[9] = biological target: Beta-2 adrenergic receptor (Homo sapiens) (UniProt P07550); assay: Adrenergic beta2 receptor (ADRB2) small molecule antagonists, cell-based qHTS assay (AID 1963592); further: series mostly up to about 92 µM; nearly all actives have a fitted effect of over 50% in size
Beta-2 adrenergic receptor (Homo sapiens), sequence (P07550 whole entry, looked up): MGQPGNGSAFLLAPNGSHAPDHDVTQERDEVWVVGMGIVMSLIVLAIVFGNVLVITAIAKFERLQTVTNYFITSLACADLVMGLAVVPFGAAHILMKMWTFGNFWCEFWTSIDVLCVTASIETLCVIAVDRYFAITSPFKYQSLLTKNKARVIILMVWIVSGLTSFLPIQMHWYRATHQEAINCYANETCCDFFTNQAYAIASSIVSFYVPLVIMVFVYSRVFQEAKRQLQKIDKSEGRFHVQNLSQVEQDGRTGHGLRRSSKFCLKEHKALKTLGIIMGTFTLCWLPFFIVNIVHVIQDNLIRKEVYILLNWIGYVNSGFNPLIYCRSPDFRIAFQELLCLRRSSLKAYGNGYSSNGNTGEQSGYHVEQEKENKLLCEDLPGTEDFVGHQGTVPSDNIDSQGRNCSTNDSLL
How it was run: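 Cells (CHO, stable ADRB2 overexpression) incubated 18-20hr at 37C; compounds added from DMSO; agonist mix (1nM isoproterenol, 100uM IBMX, 25uM Ro-20-1724) added; 0.5hr RT; d2-cAMP and anti-cAMP-cryptate added; 1hr RT; 665/615 nm read.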

[10] = biological target: Beta-2 adrenergic receptor (Homo sapiens) (UniProt P07550); assay: Adrenergic beta2 receptor (ADRB2) small molecule agonists, cell-based qHTS assay (AID 1963593);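 further: CHO cells stably overexpressing human ADRB2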
How it was run: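 CHO cells stably over-expressing ADRB2 were plated overnight at 37C, then dosed with compounds plus a stimulation mix containing 100uM IBMX and 25uM Ro-20-1724 for 0.5hr at room temperature. cAMP was measured by HTRF competition, 1hr.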

[11] = biological target: D(2) dopamine receptor (Homo sapiens) (UniProt P14416); assay: Dopamine D2 receptor (DRD2) small molecule agonists, cell-based qHTS assay (AID 1963594); further: nearly all actives have a fitted effect of over 35% in size
D(2) dopamine receptor (Homo sapiens), sequence (P14416 whole entry, looked up): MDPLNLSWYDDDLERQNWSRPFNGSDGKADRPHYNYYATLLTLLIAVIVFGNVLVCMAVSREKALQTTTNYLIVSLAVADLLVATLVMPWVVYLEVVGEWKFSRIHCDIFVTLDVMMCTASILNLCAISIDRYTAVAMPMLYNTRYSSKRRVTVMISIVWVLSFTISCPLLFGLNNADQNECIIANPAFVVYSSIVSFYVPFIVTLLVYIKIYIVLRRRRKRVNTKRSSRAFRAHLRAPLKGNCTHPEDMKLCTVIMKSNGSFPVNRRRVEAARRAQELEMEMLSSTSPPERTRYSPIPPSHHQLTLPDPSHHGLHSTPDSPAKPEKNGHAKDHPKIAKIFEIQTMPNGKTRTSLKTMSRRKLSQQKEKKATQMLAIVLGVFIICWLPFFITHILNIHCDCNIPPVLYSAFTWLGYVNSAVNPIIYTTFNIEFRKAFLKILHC
How it was run: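 HEK293 cells stably expressing human DRD2, pre-treated with PDE inhibitor Ro20-1724 (0.1 mM final) and compound 10 min at room temperature, then stimulated with NKH477 (200nM […]) for 30 min. cAMP read by HTRF (665/620 nm).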

[12] = biological target: D(2) dopamine receptor (Homo sapiens) (UniProt P14416); assay: Dopamine D2 receptor (DRD2) small molecule antagonists, cell-based qHTS assay (AID 1963595; active means well fitted inhibition curve with a large enough effect in the signal ratio in the repeat runs, with a control signal flat; the % refers to the signal ratio; further: potency means the concentration at half of the fitted maximal effect)
How it was run: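 Cells were plated and grown for 24 h at 37 °C. Ro20-1724 (0.1 mM final) went in first, then compound for 10 min. NKH477 (200 nM) with quinpirole (12 nM) followed for 30 min at RT, then HTRF detection reagents for 1 h.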

[13] = biological target: 5-hydroxytryptamine receptor 2A (Homo sapiens) (UniProt P28223); assay: 5-hydroxytryptamine receptor 2A (HTR2A) small molecule antagonists, cell-based qHTS assay (AID 1963586); further: nearly all actives have a fitted effect of over 45% in size; further: potency means the concentration at half of the fitted maximal effect
5-hydroxytryptamine receptor 2A (Homo sapiens), sequence (P28223 whole entry, looked up): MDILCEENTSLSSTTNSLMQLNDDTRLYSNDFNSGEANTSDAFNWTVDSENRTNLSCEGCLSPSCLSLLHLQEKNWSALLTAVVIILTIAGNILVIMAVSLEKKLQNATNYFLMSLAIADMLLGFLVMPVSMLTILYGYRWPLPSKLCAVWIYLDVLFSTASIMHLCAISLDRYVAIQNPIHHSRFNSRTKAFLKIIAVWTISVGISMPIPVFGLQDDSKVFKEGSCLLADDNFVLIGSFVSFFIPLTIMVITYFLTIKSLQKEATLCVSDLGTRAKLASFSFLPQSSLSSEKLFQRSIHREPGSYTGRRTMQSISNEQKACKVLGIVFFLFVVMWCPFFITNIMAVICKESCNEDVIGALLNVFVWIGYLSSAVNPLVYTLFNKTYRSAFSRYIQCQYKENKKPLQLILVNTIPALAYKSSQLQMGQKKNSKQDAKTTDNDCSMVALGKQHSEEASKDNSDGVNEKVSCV
How it was run: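 Antagonist-mode intracellular calcium assay: DOI (4 nM) added after 5 min compound pre-incubation at room temperature to dye-loaded HTR2A-CHO cells. Fluorescence followed for 3 min, sampled every second.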

[14] = biological target: 5-hydroxytryptamine receptor 2A (Homo sapiens) (UniProt P28223); assay: 5-hydroxytryptamine receptor 2A (HTR2A) small molecule agonists, cell-based qHTS assay (AID 1963587); further: nearly all actives have a fitted effect of over 30% in size; further: potency means the concentration at half of the fitted maximal effect
How it was run: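 CHO cells stably expressing human HTR2A, plated 18 h, loaded with calcium dye 1 h at 37 C. Agonist mode: compounds added and intracellular calcium fluorescence recorded kinetically for 2 min at 1 sec intervals.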

[15] = biological target: Muscarinic acetylcholine receptor M1 (Homo sapiens) (UniProt P11229); assay: Cholinergic receptor muscarinic 1 (CHRM1) small molecule antagonists, cell-based qHTS assay (AID 1963588); further: nearly all actives have a fitted effect of over 40% in size; further: potency means the concentration at half of the fitted maximal effect
Muscarinic acetylcholine receptor M1 (Homo sapiens), sequence (P11229 whole entry, looked up): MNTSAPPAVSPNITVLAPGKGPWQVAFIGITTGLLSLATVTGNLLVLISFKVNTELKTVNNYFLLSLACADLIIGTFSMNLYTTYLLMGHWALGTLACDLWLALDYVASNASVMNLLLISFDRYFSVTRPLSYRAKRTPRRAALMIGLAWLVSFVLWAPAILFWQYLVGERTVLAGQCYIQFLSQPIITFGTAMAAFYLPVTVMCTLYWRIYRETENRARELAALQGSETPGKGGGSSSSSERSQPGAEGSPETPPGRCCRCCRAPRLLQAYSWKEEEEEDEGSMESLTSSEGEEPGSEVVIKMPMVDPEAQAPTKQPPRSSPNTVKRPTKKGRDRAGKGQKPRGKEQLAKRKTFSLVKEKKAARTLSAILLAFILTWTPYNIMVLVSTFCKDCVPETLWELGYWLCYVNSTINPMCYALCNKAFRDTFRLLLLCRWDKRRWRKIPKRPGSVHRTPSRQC
How it was run: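 CHRM1-CHO calcium-flux assay, antagonist mode. Cells were seeded 18 h, dye-loaded 1 h at 37 C and given compound for 5 min at RT, then acetylcholine was added at 50nM. FDSS fluorescence was read 3 min; 15 concentrations, three runs.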

[16] = biological target: Muscarinic acetylcholine receptor M1 (Homo sapiens) (UniProt P11229); assay: Cholinergic receptor muscarinic 1 (CHRM1) small molecule agonists, cell-based qHTS assay (AID 1963589); further: nearly all actives have a fitted effect of over 35% in size
How it was run: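 Human M1 in stable CHO line; 18 h plating, 1 h dye load 37 C; cpd added (agonist mode); Ca2+ fluorescence kinetic read, 1 s intervals; 15 conc, 3 runs.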

[17] = cAMP Responsive Elements (CRE) small molecule antagonists, cell-based qHTS assay (AID 1963591; active means well fitted inhibition curve with a large enough effect in the signal ratio in the repeat runs, not every such curve was filed as active; the % refers to the signal ratio)
How it was run: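 Beta-lactamase reporter read by FRET substrate (LiveBLAzer B/G) after 2 h at room temperature. CRE-bla HEK293T cells had received compound plus 0.25 uM (final) NKH477 for 3 h at 37 °C.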

[18] = p53 small molecule agonists, cell-based qHTS assay (AID 1963582; active means well fitted activation curve with a large enough effect in the signal ratio in the repeat runs, not every such curve was filed as active; the % refers to the signal ratio)
How it was run: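 Reporter line: p53RE-bla. Pre-incubation 5 h, 37 C, 5% CO2; compound (DMSO, pin tool) 16 h, 37 C; B/G FRET substrate 2 h RT; fluorescence intensity read.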

[19] = p53 small molecule agonists, cell-based qHTS assay with rat liver microsomes: qHTS cell viability counter screen (AID 1963580); further: nearly all actives have a fitted effect of over 45% in size
How it was run: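 Viability is assessed in parallel with the p53 reporter read: HCT-116 p53RE-bla cells receive compounds plus rat microsomes and NADPH (0.5 mg/mL final apiece), incubate 16 h at 37 C, and then CellTiter-Glo luminescence is recorded.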
On the % scale 0 is the no-effect control and ±100 the full control effect.

NC(N)=NCCN1CCCCCCC1
inactive: activity change, negative = cytotoxicity [1] -3.49% [at 0.349 µM] | activity, positive = activation [2] 3.17% [at 0.349 µM] | activity change [3] -0.022% [at 0.217 µM, stronger effect = higher value] | activation [4] 0.591% [at 0.29 µM] | activation [5] 0.864% [at 0.217 µM] | activity change, negative = cytotoxicity [6] 14.9% [at 0.249 µM] | activity change, negative = cytotoxicity [7] -15.6% [at 0.249 µM] | activation [8] -1.51% [at 0.349 µM] | activity change, negative = inhibition [9] 5.36% [at 0.349 µM] | activation [10] 1.36% [at 0.349 µM] | activation [11] -6.8% [at 0.349 µM] | activity change, negative = inhibition [12] -0.0361% [at 0.348 µM]

COc1ccc(Cc2cnc(N)nc2N)cc1OC
inactive: Potency [1] | Potency [2] | Potency [3] | Potency [4] | Potency [5] | Potency [6] | Potency [7] | Potency [13] | Potency [14] | Potency [15] | Potency [16] | Potency [8] | Potency [9] | Potency [10] | Potency [11] | Potency [12]

SCCOCCOCCS
inactive: Potency [1] | Potency [2] | Potency [3] | Potency [4] | Potency [5] | Potency [6] | Potency [7] | Potency [13] | Potency [15] | Potency [16] | Potency [8] | Potency [17] | Potency [9] | Potency [11] | Potency [12]

CC(=O)c1ccc2c(c1)N(CCCN(C)C)c1ccccc1S2
active: Potency [13] 25.9 nM | Potency [15] 410 nM | Potency [12] 1.68 µM
inactive: Potency [1] | Potency [2] | Potency [3] | Potency [4] | Potency [5] | Potency [6] | Potency [18] | Potency [14] | Potency [16] | Potency [8] | Potency [17] | Potency [9] | Potency [11]

CC(=O)/C(C)=C/C1C(C)=CCCC1(C)C (stereo not drawn)
inactive: Potency [1] | Potency [2] | Potency [3] | Potency [4] | Potency [5] | Potency [19] | Potency [7] | Potency [18] | Potency [13] | Potency [14] | Potency [15] | Potency [16] | Potency [17] | Potency [9] | Potency [11] | Potency [12]

C[C@H](CCC(=O)O)[C@H]1CC[C@H]2[C@@H]3C(=O)C[C@@H]4CC(=O)CC[C@]4(C)[C@H]3CC(=O)[C@]12C
inactive: Potency [1] | Potency [2] | Potency [3] | Potency [4] | Potency [5] | Potency [6] | Potency [13] | Potency [14] | Potency [15] | Potency [16] | Potency [9] | Potency [10] | Potency [11] | Potency [12]

O=C(O)CC(=O)C(=O)O
inactive: Potency [1] | Potency [2] | Potency [3] | Potency [4] | Potency [5] | Potency [6] | Potency [7] | Potency [13] | Potency [16] | Potency [8] | Potency [17] | Potency [9] | Potency [12]

C1CCCCCCCCCCC1
inactive: activity change, negative = cytotoxicity [1] 0.761% [at 19 µM] | activity, positive = activation [2] -8.94% [at 19 µM] | activity change [3] -0.293% [at 11.8 µM, stronger effect = higher value] | activation [4] 1.26% [at 15.8 µM] | activation [5] -0.978% [at 11.8 µM] | activity change, negative = cytotoxicity [19] 0.482% [at 13.5 µM] | activity change, negative = cytotoxicity [7] 9.85% [at 13.5 µM] | activity, negative = inhibition [13] -15.5% [at 12.7 µM] | activation [14] -0.851% [at 15.9 µM] | activity, negative = inhibition [15] 10.4% [at 12.6 µM] | activation [8] -0.929% [at 19 µM] | activity change, negative = inhibition [17] -1.59% [at 18.9 µM] | activity change, negative = inhibition [9] 0.327% [at 19 µM] | activation [11] -2.66% [at 19 µM] | activity change, negative = inhibition [12] -0.815% [at 18.9 µM]

O=C(O)c1nc(Cl)c(Cl)c(Cl)c1Cl
active: Potency [2] 30.6 µM
inactive: Potency [1] | Potency [3] | Potency [4] | Potency [5] | Potency [6] | Potency [7] | Potency [13] | Potency [14] | Potency [15] | Potency [16] | Potency [11] | Potency [12]

COc1nc(C)nc(N)n1
inactive: Potency [1] | Potency [2] | Potency [3] | Potency [4] | Potency [5] | Potency [6] | Potency [7] | Potency [13] | Potency [14] | Potency [15] | Potency [16] | Potency [8] | Potency [17] | Potency [10] | Potency [12]

CC(C)c1ccccc1C(C)C
inactive: Potency [1] | Potency [2] | Potency [3] | Potency [4] | Potency [5] | Potency [19] | Potency [7] | Potency [18] | Potency [13] | Potency [14] | Potency [15] | Potency [16] | Potency [17] | Potency [9] | Potency [10] | Potency [11] | Potency [12]

CCO[Si](CCCSSSSCCC[Si](OCC)(OCC)OCC)(OCC)OCC
inactive: Potency [2] | Potency [3] | Potency [4] | Potency [5] | Potency [6] | Potency [7] | Potency [13] | Potency [15] | Potency [16] | Potency [9] | Potency [11] | Potency [12]
active: Potency [1] 61.2 µM | Potency [14] 49 µM

CCCCCOC(=O)Nc1nc(=O)n([C@@H]2O[C@H](C)[C@@H](O)[C@H]2O)cc1F
inactive: Potency [1] | Potency [2] | Potency [3] | Potency [4] | Potency [5] | Potency [19] | Potency [7] | Potency [13] | Potency [14] | Potency [15] | Potency [16] | Potency [17] | Potency [9] | Potency [10] | Potency [11] | Potency [12]

CCOc1ccc(NC(N)=O)cc1
inactive: Potency [1] | Potency [2] | Potency [3] | Potency [4] | Potency [5] | Potency [6] | Potency [7] | Potency [13] | Potency [14] | Potency [15] | Potency [16] | Potency [17] | Potency [9] | Potency [11] | Potency [12]

CCc1ccccc1
inactive: Potency [1] | Potency [2] | Potency [3] | Potency [4] | Potency [5] | Potency [6] | Potency [7] | Potency [13] | Potency [14] | Potency [15] | Potency [16] | Potency [8] | Potency [9] | Potency [10] | Potency [11] | Potency [12]
